# Laboratory results reported in PubChem BioAssay AID488922 (Johns Hopkins Ion Channel Center, 2010).
# Hit rate of the full screen: of about 310,000 compounds, about 3,800 (1.2%) were called active.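 The calls were made as follows: active = ratio B-score over 3 SD below the library mean, with starting fluorescence within 5 SD of its mean; inactive = the rest, inconclusive results apart.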 This excerpt belongs to a sample that is enriched for actives.
# Molecular target: Potassium channel subfamily K member 9 (Homo sapiens) (UniProt Q9NPC2)
# Sequence (Q9NPC2 whole entry, looked up): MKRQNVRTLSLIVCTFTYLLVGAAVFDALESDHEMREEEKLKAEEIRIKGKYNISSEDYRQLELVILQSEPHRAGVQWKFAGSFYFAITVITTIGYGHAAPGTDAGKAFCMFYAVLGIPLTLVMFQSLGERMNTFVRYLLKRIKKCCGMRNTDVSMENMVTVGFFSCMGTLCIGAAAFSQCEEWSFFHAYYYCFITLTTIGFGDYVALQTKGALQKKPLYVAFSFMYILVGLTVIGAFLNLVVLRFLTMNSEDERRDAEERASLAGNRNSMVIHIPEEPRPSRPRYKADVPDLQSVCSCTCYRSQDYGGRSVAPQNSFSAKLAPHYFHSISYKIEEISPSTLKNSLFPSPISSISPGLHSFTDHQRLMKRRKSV
# Test: KCNK9 potassium channel inhibitors, primary screen, HEK293 cells, thallium flux (AID 488922);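 as to B-score: negative B-score means less thallium flux so channel inhibition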
# Details: HEK293 KCNK9, FluxOR thallium flux fluorescence, at 10 µM; stronger effect = lower value
row,Compound,B-score
1,O=C(COc1ccc(Cl)cc1Cl)N/N=C/c1ccccn1,-9.19 (active)
2,O=C(COC(=O)c1ncc(Cl)c(Cl)c1Cl)NC1CCS(=O)(=O)C1 (centres undefined),inactive
3,Cc1cc(C)n(CCNS(=O)(=O)c2ccc(Cl)cc2)n1,inactive
4,Cc1ccc(CCNC(=O)C2CCN(S(=O)(=O)N3CCCC3)CC2)cc1,inactive
5,COc1ccc(NC(=O)c2cc3nc(-c4ccccc4)cc(C)n3n2)cc1OC,inactive
6,CN(C(=O)c1cccc(OC2CCN(S(=O)(=O)N(C)C)CC2)c1)C1CCOC1 (centres undefined),inactive
7,CCCCCCOC(=O)NCC(O)c1ccccc1 (centres undefined),inactive
8,COc1ccc(-c2cc(C(F)(F)F)nc(NCc3cccnc3)n2)cc1,inactive
9,COc1ccccc1C(c1nnnn1CC1CCCO1)N1CCN(c2ccccc2)CC1 (centres undefined),inactive
10,COc1cccc(C(O)c2nc3ccccc3n2C)c1 (centres undefined),inactive
11,COC(=O)c1noc(C)c1-c1ccnn1C(=O)c1ccc(Cl)cc1,inactive
12,COc1ccc(-c2nc(CCNC(=O)c3ccc(Br)o3)cs2)cc1,-10.5 (active)
13,Cc1cc(C)c(C)c(S(=O)(=O)Nc2ccc(O)cc2)c1C,inactive
14,CCC(C)c1ccc(NC(=S)N2CCCC2)cc1 (centres undefined),inactive
15,COc1cccc(-c2cc3nc4c(c(N5CCC6(CC5)OCCO6)n3n2)CCCC4)c1,-9.24 (active)
16,COc1ccc(NC(=O)c2sc3nc(C)nc(N4CCN(c5ccccn5)CC4)c3c2C)c(OC)c1,inactive
17,Cc1cc(SCc2c(F)cccc2Cl)nc(=O)[nH]1,inactive
18,Cc1nn(Cc2ccccc2Cl)c(C)c1NC(=O)Cn1nc([N+](=O)[O-])c(Cl)c1C,inactive
19,CCCCCOC(=O)C1=C(C)Nc2nnnn2C1c1ccc(OC)c(OC)c1OC (centres undefined),inactive
20,Cc1onc(-c2ccc(Cl)cc2)c1-c1ccnn1S(=O)(=O)c1ccc(Cl)cc1,-12.4 (active)
21,COc1cccc(NC(=O)c2ccc(Cn3cc([N+](=O)[O-])cn3)o2)c1,inactive
22,Fc1ccc(Cn2nnnc2C(c2cccs2)N2CCCCCC2)cc1 (centres undefined),-13.1 (active)

row,Compound,B-score
1,CC(C)C(=O)NC(=S)Nc1ccccc1F,inactive
2,CC(c1ccccc1)n1c(NCCCn2ccnc2)nc2c1c(=O)[nH]c(=O)n2C (centres undefined),inactive
3,COc1ccc(Cl)cc1NC(=O)CCN1CCOCC1,inactive
4,CC(C)(C)n1nnnc1C(c1ccc2ncccc2c1)N1CCSCC1 (centres undefined),inactive
5,Cc1noc(C)c1C(=O)Nc1ccccn1,inactive
6,CN(C)S(=O)(=O)c1cccc(NC(=O)Cc2ccsc2)c1,inactive
7,COc1ccccc1C(=O)NN1C(=O)C2C3C=CC(O3)C2C1=O (centres undefined),inactive
8,Cc1c(C(=O)NCCCc2ccccc2)cccc1[N+](=O)[O-],inactive
9,CCN(CC)C(=O)CN(c1cccc([N+](=O)[O-])c1)S(=O)(=O)c1ccccc1,inactive
10,CCc1cc2c(=O)n(-c3ccccc3)c(SCC(=O)O)nc2s1,inactive
11,CCOC(=O)c1sc(=S)n2c1[nH]c(=O)c1ccc(C(=O)OC)cc12,inactive
12,C=CCc1cc(S(=O)(=O)c2ccc(O)c(CC=C)c2)ccc1O,-11.9 (active)
13,CCc1ccc(-c2cc(C(=O)NN3CCN(C)CC3)c3ccccc3n2)cc1,inactive
14,CN(C)c1ccc(CNC(=O)CN2C(=O)COc3ccc(S(=O)(=O)N4CCCC4)cc32)cc1,inactive
15,CC(c1ccco1)N(C(=O)Nc1ccccc1)C1CCCCC1 (centres undefined),inactive
16,Cc1ccccc1C(=O)Nc1ccccc1Sc1ccccc1,inactive
17,CC1(C)CC(N2CCN(C(c3ccccc3)c3ccccc3)CC2)=CC(=[N+]2CCCCC2)C1,-17.2 (active)
18,O=C1c2ccccc2C(=O)C1c1ccccc1F,inactive
19,COc1cc(C(=O)NCc2cc3cc(Cl)ccc3n2C)cc(OC)c1OC,inactive
20,O=C(COC(=O)c1cccc(Br)c1)Nc1cccc2c1C(=O)c1ccccc1C2=O,inactive
21,O=C(COc1ccc2c3c(c(=O)oc2c1)CCCC3)NCC(O)c1ccccc1 (centres undefined),inactive
22,CC(C)N(C(=O)CSc1nc(COc2ccccc2)nc2ccccc12)C(C)C,-17.1 (active)

row,Compound,B-score
1,O=C(Nc1ccccc1)N1CCN(C(=O)Nc2ccccc2)CC1,inactive
2,O=C(COc1ccc(NC(=O)c2ccccc2[N+](=O)[O-])cc1)c1ccc(F)cc1,inactive
3,O=C(COC(=O)c1ccccc1SCC(=O)NC1CCCCC1)NC1CCCCC1,inactive
4,Cc1cccc(N2CCN(C(c3ccc(N(C)C)cc3)c3nnnn3C(C)(C)C)CC2)c1C (centres undefined),-7.3 (active)
5,CCOc1ncccc1C(=O)NNC(=O)c1cccc(S(=O)(=O)Nc2ccccc2OC)c1,inactive
6,CCSc1nnc(-c2cc3c(s2)-c2ccccc2CC3)o1,inactive
7,CCC(C)NC(=O)c1nn(C)c(=O)c2ccccc12 (centres undefined),inactive
8,COc1ccc(NC(=O)CN(C)CC(=O)Nc2cccc(C(F)(F)F)c2)cc1,-11.5 (active)
9,COc1ccccc1C(=O)NCc1nnc(SC(C)C(=O)Nc2nccs2)n1C (centres undefined),inactive
10,Cn1nc(-c2ccccc2)c(CSc2cccc(Cl)c2)c1Cl,-8.39 (active)
11,NC(=O)c1ccc(NC(=O)COC(=O)c2c3c(nc4ccccc24)/C(=C\c2ccc4c(c2)OCO4)CCC3)cc1,inactive
12,CSc1cccc(NC(=S)N(C(C)C)C(C)c2ccccn2)c1 (centres undefined),-17.5 (active)
13,O=c1[nH]c(CSc2ncc(-c3ccc(F)cc3)n2Cc2ccco2)nc2ccccc12,inactive
14,CC(C)CN(C(=O)COC(=O)c1ccc2ccccc2c1)c1c(N)n(Cc2ccccc2)c(=O)[nH]c1=O,inactive
15,O=C(CSc1ccc(-c2ccco2)nn1)Nc1cccc(F)c1,inactive
16,CC(=O)N1CCN(c2ccccc2NC(=S)NC(=O)c2cc3ccccc3o2)CC1,inactive
17,CNC(=O)c1sc(Nc2ccc(OCc3ccccc3)cc2)nc1C,inactive
18,Cc1ccc(CN(N=Nc2nonc2N)c2nonc2N)c(C)c1,-10.2 (active)
19,CC(C)(C)Oc1ncc(Br)c(OC(C)(C)C)n1,inactive
20,CCCC1=Nc2cc(C(=O)NCc3ccco3)ccc2Sc2ccccc21,-8.7 (active)
